Reference: PubChem BioAssay (Tox21)
Inconclusive results are not listed. Active and inactive are the calls of the source. Unless noted, calls follow the shape of the dose curve; as a rule, active = well fitted curve in the direction sought with a large enough effect in the repeat runs; inconclusive = weak or mixed curves; inactive = no such curve, though single readings can be large; an effect the other way counts as inactive or inconclusive.

Assays:
[1] = qHTS assay for small molecules that induce genotoxicity in human embryonic kidney cells expressing luciferase-tagged ATAD5 (AID 651632); also: nearly all actives have a fitted effect of over 15% in size
In short: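 HEK293T cells carrying a luciferase reporter tagged to ATAD5 were exposed to compound or DMSO vehicle for 16 hr at 37C, 5% CO2. Amplite was added, and after 30 min at room temperature luciferase activity was read as a marker of ATAD5 induction.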

[2] = qHTS assay for small molecule agonists of the p53 signaling pathway - cell viability (AID 651633; calls by dose curve;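 also: p53RE-bla HCT reporter cells with a stable beta-lactamase p53 reporter; series mostly up to about 83 µM; nearly all actives have a fitted effect of over 30% in size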)
In short: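 Viability counter-read: CellTiter-Glo luminescence (30 min, room temperature) in the same p53RE-bla plates. These plates had been exposed to compounds for 16 h at 37 C.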

[3] = qHTS assay for small molecules that induce genotoxicity in human embryonic kidney cells expressing luciferase-tagged ATAD5 - cell viability (AID 651634; calls by dose curve; also: nearly all actives have a fitted effect of over 25% in size)
In short: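 HEK293T cells expressing luciferase-tagged ATAD5 were exposed to compound or DMSO for 15.5 hr at 37C, 5% CO2. Viability was then read as live-cell protease activity by CellTiter-Fluor fluorescence after 30 min at 37C.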

[4] = qHTS assay for small molecule disruptors of the mitochondrial membrane potential - cell viability (AID 720634; calls by dose curve;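 also: human HepG2 liver cancer cells; series mostly up to about 83 µM; nearly all actives have a fitted effect of over 20% in size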)
In short: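 HepG2 cells seeded overnight at 37 C, then exposed to compound or DMSO for 1 hr at 37 C, 5% CO2. m-MPI dye added, then CellTiter-Glo for 30 min at room temperature; viability read as ATP luminescence.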

[5] = qHTS assay for small molecule disruptors of the mitochondrial membrane potential (AID 720635)
In short: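 Mitochondrial membrane potential tracked with Mito-MPS dye, red aggregates (ex 540/em 590 nm) against green monomers (ex 490/em 535 nm). Compound treatment 1 hr at 37C, dye 30 min in HepG2.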

[6] = qHTS assay to test for compound auto fluorescence at 590 nm (red) in HepG2 cells (AID 720674)
In short: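 We screened compounds on adherent HepG2 cells, incubating them for an hour at 37 C in 5% CO2 before reading emission at 590 nm under 540 nm excitation; values reflect equivalence to Rose Bengal sodium fluorescence.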

[7] = qHTS assay to test for compound auto fluorescence at 535 nm (green) in HepG2 cells (AID 720675)
[8] = qHTS assay to test for compound auto fluorescence at 460 nm (blue) in HEK293 cells (AID 720678)
In short: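 HEK293, 2,000 cells/well, 10% dialyzed FBS; attach 4-5 hr 37C; pin compound or DMSO; o/n 37C/5% CO2; fluorescence 405/460 nm; triamterene-equivalent units.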

[9] = qHTS assay to test for compound auto fluorescence at 590 nm (red) in HEK293 cells (AID 720679)
In short: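 Intensity at 540nm excitation and 590nm emission is reported as Rose Bengal sodium-equivalent autofluorescence. Measurements followed overnight exposure (37C, 5% CO2) of HEK293 cells, 2,000 per well, to 23 nL compound.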
% is scaled to controls: 0 for no effect and ±100 for the full control effect.

CCOC(=O)C(C)(C)C
inactive: outcome [1] | outcome [2] | Potency [3] | outcome [4] | Potency [5] | outcome [6] | outcome [7] | outcome [8] | outcome [9]

CCN(CCC#N)c1ccccc1
inactive: outcome [1] | outcome [2] | Potency [3] | outcome [4] | outcome [6] | outcome [7] | outcome [9]

CCC1Nc2cc(Cl)c(S(N)(=O)=O)cc2S(=O)(=O)N1 (configuration not stated)
inactive: outcome [1] | outcome [2] | Potency [3] | outcome [4] | outcome [6] | outcome [7] | outcome [8] | outcome [9]

CC(CC(=O)O)CC(C)(C)C (configuration not stated)
inactive: outcome [1] | outcome [2] | Potency [3] | outcome [4] | outcome [6] | outcome [7] | outcome [8]

C[CH2][Ge]([Cl])([CH2]C)[CH2]C
inactive: outcome [1] | outcome [2] | Potency [3] | outcome [4] | outcome [6] | outcome [7] | outcome [8]

CCCCCCCCCCCCOC(C)=O
inactive: outcome [1] | outcome [2] | Potency [3] | outcome [4] | Potency [5] | outcome [6] | outcome [7] | outcome [8] | outcome [9]

C=CCOCC(O)CCl (configuration not stated)
inactive: outcome [1] | outcome [2] | Potency [3] | outcome [4] | outcome [6] | outcome [7] | outcome [9]

CC(C)CCCCCCOC(=O)C1CCCCC1C(=O)OCCCCCCC(C)C (configuration not stated)
inactive: outcome [1] | outcome [2] | Potency [3] | outcome [4] | outcome [6] | outcome [7] | outcome [8] | outcome [9]

CNC(=O)C(c1ccccc1)c1ccccc1
inactive: outcome [1] | outcome [2] | Potency [3] | outcome [6] | outcome [7] | outcome [9]

CCCCCCCCCCCCCC(=O)OC
inactive: outcome [1] | Potency [3] | outcome [6] | outcome [7] | outcome [9]

COc1ccc(N=Nc2cc(C)c(N=Nc3ccc(S(=O)(=O)O)cc3)cc2OC)cc1
inactive: outcome [1] | Potency [3] | outcome [6] | outcome [7] | outcome [8] | outcome [9]

NCCc1ccn[nH]1
inactive: outcome [1] | Potency [3] | outcome [4] | Potency [5] | fluorescence, relative to Rose Bengal [6] 0.0089% [at 18.6 µM] | fluorescence, % of fluorescein control [7] 0.0074% [at 18.6 µM] | fluorescence, % of triamterene [8] -0.006% [at 18.6 µM] | fluorescence, % of fluorescent control [9] 0.131% [at 18.6 µM]

CN=C(NC#N)NCCSCc1csc(N=C(N)N)n1
inactive: outcome [1] | Potency [3] | Potency [5] | outcome [6] | outcome [7] | outcome [8] | outcome [9]

CCCCCCCCCCCCC1CO1 (configuration not stated)
inactive: outcome [2] | outcome [4] | Potency [5] | outcome [6] | outcome [7] | outcome [8] | outcome [9]

O=CO
inactive: activity change, negative = cytotoxicity [2] 17.2% [at 8.08 µM] | activity change, negative = cytotoxicity [4] 10.1% [at 8.08 µM] | fluorescence, relative to Rose Bengal [6] 0.134% [at 9.17 µM] | fluorescence, % of fluorescein control [7] -0.0157% [at 9.17 µM] | fluorescence, % of triamterene [8] 0.001% [at 9.17 µM] | fluorescence, % of fluorescent control [9] 0.473% [at 9.17 µM]

Nc1cc(Cl)cc(S(=O)(=O)O)c1O
inactive: outcome [1] | Potency [3] | outcome [6] | outcome [7] | outcome [8]

O=C(O)c1c(Cl)ccc(Cl)c1Cl
inactive: outcome [1] | Potency [3] | outcome [6] | outcome [7] | outcome [8]

CN(C1CCCCC1)S(=O)(=O)c1ccccc1N
inactive: outcome [1] | outcome [2] | Potency [3] | outcome [6] | outcome [7] | outcome [8]

CCCCCCCC[Si](OCC)(OCC)OCC
inactive: outcome [1] | outcome [4] | outcome [6] | outcome [7] | outcome [8] | outcome [9]

CC1=CC[C@H](CC=O)C1(C)C
inactive: outcome [1] | Potency [3] | outcome [4] | Potency [5] | outcome [6] | outcome [7] | outcome [8] | outcome [9]

Cc1ccccc1C
inactive: outcome [1] | Potency [3] | outcome [4] | Potency [5] | outcome [6] | outcome [7] | outcome [8] | outcome [9]

Cc1cccc(NC(=S)N(C)C)c1
inactive: outcome [1] | Potency [3] | outcome [4] | outcome [6] | outcome [7] | outcome [8] | outcome [9]
